Assay results from PubChem BioAssay AID1851 (National Center for Advancing Translational Sciences (NCATS), 2009).
Out of some 16,000 compounds screened, about 5,800 (36%) were called active. Inconclusive results (about 23%) are left out. The call rests on the fitted dose curve; in most records, active means well fitted curve in the direction sought with a large enough effect; inconclusive means small, poorly fitted or top-dose-only effect, or effect the other way; inactive means no such curve, though single readings can be large or run the other way. Some of the results follow.

Biological target: Cytochrome P450 2C19 (Homo sapiens) (UniProt P33261)
Sequence (P33261 whole entry, looked up): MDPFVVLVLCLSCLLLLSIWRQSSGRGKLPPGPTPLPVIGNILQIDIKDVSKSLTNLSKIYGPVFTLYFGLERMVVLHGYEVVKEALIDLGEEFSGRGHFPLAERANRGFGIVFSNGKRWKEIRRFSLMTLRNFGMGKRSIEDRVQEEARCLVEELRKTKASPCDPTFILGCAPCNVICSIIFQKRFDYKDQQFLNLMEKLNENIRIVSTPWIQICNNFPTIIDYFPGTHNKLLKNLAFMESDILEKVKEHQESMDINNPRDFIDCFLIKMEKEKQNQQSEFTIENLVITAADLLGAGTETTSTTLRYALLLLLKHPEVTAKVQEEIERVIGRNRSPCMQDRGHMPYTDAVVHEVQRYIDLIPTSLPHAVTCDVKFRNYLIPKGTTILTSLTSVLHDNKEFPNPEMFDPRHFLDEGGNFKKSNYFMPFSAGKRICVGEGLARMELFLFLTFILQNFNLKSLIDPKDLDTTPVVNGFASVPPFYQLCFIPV
Experiment: Cytochrome panel assay with activity outcomes
Settings: recombinant CYP, pro-luciferin dealkylation, luminescence, p450-cyp2c19; series mostly up to 57.1 µM
On the % scale 0 is the no-effect control and ±100 the full control effect.

AC50, inactive:
COc1ccc(-n2c(=O)cnc3cnc(N4CCNCC4)nc32)cc1
O=C(NCc1ccco1)c1ccc2c(=O)n(-c3ccccc3)c(=S)[nH]c2c1
Cc1cnc(CNc2ncncc2-c2ccccc2C#N)cn1
COc1ccc(-c2ccc(N)[n+](CCCC(=O)O)n2)cc1
CC(C)(C(=O)c1cccnc1)c1cccnc1
Cn1c(=O)c2[nH]c(C3CCCC3)nc2n(C)c1=O
NC(=NCc1ccccc1)NC(=O)c1nc(Cl)c(N)nc1N
C[C@H](Oc1ccccc1)C(=O)N[C@@H]1C(=O)N2[C@@H]1SC(C)(C)[C@@H]2C(=O)O
COC(=O)COc1ccsc1C(=O)OC

AC50, active:
CC(=O)c1ccc(N2CCC(c3cc(-c4ccc(Cl)cc4)n[nH]3)CC2)c([N+](=O)[O-])c1 0.501 µM
Cc1cc(C)c(C)c(S(=O)(=O)ON2C(=O)c3ccccc3C2=O)c1C 3.16 µM
Clc1ccccc1-c1ccc2ncnc(NCc3cccnc3)c2c1 0.01 µM
COc1ccc2[nH]cc(CCNc3nc(-c4ccoc4)nc4ccccc34)c2c1 1.58 µM
C=CCC(NCc1ccco1)c1ccc(OC)cc1 (stereo not drawn) 5.01 µM
O=C(COc1ccccc1C(=O)N/N=C\c1ccc(O)c(O)c1)N/N=C/c1ccc(O)c(O)c1 15.8 µM
Cc1cc(C)nc(SCC(=O)N/N=C\c2sccc2C)n1 5.01 µM
CCCCN1C(=O)CN(CCc2ccccc2)C(=O)C1c1ccc(OC)cc1 (stereo not drawn) 7.08 µM
Cc1cc2nc(C3CCCN(C(=O)NCc4ccccc4)C3)[nH]c2cc1C (stereo not drawn) 20 µM
COC(=O)c1ccc(NC(=S)N2CCN(Cc3cccc(C)c3)CC2)cc1 4.47 µM
Clc1cccc(Oc2cnc3ccccc3n2)c1 3.55 µM
Nc1ccc(Nc2ccccc2)cc1 10 µM
COC(=O)c1sccc1NC(=O)CSc1cc(Cl)ccc1Cl 2.82 µM
COc1ccc(NC(=O)CCSc2cc(C)c3ccccc3n2)cc1 7.94 µM

activity, negative = inhibition, inactive:
CC1(C)S[C@@H]2[C@H](NC(=O)[C@@H](N)c3ccccc3)C(=O)N2[C@H]1C(=O)O[C@H]1OC(=O)c2ccccc21 -21% [at 25.6 µM]
c1c[nH]c(CN2CCOCC2)n1 -4.4% [at 11.4 µM]
O=C(O)[C@H](/C=C\c1ccccc1)c1ccccc1 -22.1% [at 11.4 µM]
OCCNc1ncnc2c1ncn2[C@@H]1O[C@@H](CO)[C@H](O)[C@@H]1O 32.5% [at 11.4 µM]
NC1=N[C@H](c2ccc(Cl)cc2)N(c2ccc(S(=O)(=O)Nc3ncccn3)cc2)C(N)=N1 8.72% [at 11.4 µM]
